High-throughput results as filed in PubChem BioAssay.
MITF inh: MITF inhibitors, primary screen, biochemical, AlphaScreen, human. AlphaScreen MITF homodimerization, bead proximity signal. AID 1259374, 2018. Microphthalmia-associated transcription factor (Homo sapiens), O75030. inhibition, % at 2.6 µM. 0.91% of 650,000 active; in the data active means inhibition above about 50%;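 further: 0% = vehicle wells with protein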
GPR151 activ: activators of human GPR151, primary screen, cell-based, PathHunter beta-arrestin, luminescence | G-protein coupled receptor 151 (Homo sapiens), Q8TDV0 | PathHunter beta-arrestin GPR151 cells | activation, % at 11.2 µM | 1% of 650,000 active; in the data active means activation above about 4.9%;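 further: 0% = median of compound wells and 100% = cells with positive control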
Target sequence (Q8TDV0 whole entry, looked up): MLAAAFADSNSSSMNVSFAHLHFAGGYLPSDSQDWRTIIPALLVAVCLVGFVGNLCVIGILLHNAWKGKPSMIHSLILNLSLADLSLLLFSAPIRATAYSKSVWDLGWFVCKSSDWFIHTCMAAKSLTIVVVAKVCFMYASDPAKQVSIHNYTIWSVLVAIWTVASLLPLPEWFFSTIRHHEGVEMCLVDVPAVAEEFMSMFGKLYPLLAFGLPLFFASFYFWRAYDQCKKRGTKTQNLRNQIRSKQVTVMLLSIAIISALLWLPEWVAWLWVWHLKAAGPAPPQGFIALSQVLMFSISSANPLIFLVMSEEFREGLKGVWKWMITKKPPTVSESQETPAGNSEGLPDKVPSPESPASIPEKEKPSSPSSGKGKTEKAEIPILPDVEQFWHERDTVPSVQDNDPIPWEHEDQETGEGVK
TEAD-YAP block: TEAD-YAP interaction inhibition, primary screen, TEAD-YAP interaction inhibitor project, luminescence, HEK-TIYL cells | TEAD-Gal4/YAP UAS-luciferase luminescence | inhibition, % at 9.12 µM | 1.4% of 640,000 active; in the data active means inhibition above about 32%;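 further: 0% = median of test compound wells and 100% = reference inhibitor wells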
FBW7 activator: FBW7 E3 ligase activators, primary screen, biochemical, AlphaScreen, human; F-box/WD repeat-containing protein 7 (Homo sapiens), Q969H0; 0.13% of 650,000 active; AID 1259310, 2017; normalized activity (activation), % at 26.1 µM; AlphaScreen FBW7–phospho-cyclin E peptide binding, activator screen; in the data active means normalized activity above about 1.9%;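 further: purified mutant Fbw7 with reduced substrate affinity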
MITF confirm: MITF inhibitors, retest of hits, confirmation, biochemical, AlphaScreen, triplicate. shares compounds with MITF inh. 16% of 4,700 active. AlphaScreen MITF homodimerization, biotin/His-MITF beads. AID 1259372, 2018. inhibition, % at 2.6 µM;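 active means inhibition above a cutoff derived from the DMSO control wells, cut at about 28% in these data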;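 further: 0% = MITF dimer wells with DMSO only; inhibitors lower the bead chemiluminescence by keeping MITF from dimerizing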
AlphaScreen DR: AlphaScreen optical interference compounds, dose response, counter-screen, biochemical, HTS. IC50, µM. 6% of 480 active. AlphaScreen optical interference counterscreen, cell-free. shares compounds with MITF inh; call rule not given here
AS interf ctr: AlphaScreen optical interference compounds, counter-screen for MITF inhibitor project, biochemical, triplicate; inhibition, % at 2.6 µM; LysRS AlphaScreen counterscreen, signal interference; shares compounds with MITF inh; 7.6% of 4,700 active;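 active means inhibition above a cutoff derived from the DMSO control wells, cut at about 30% in these data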
An asterisk follows results filed as active; x = not tested or not shown. Rows were chosen to be rich in hits. Some 3.5% of all compounds tested hit in one or more screens of this group.

SMILES	MITF inh	GPR151 activ	TEAD-YAP block	FBW7 activator	MITF confirm	AS interf ctr	others
CN1CCN(CCS(=O)(=O)OCC(F)(F)F)CC1	84*	1	4	0	10	14
COc1ccccc1C1NC(=O)NC(C)=C1C(=O)OCCSc1ccccc1 (stereo unspecified)	2	2	6	0	x	x
CC1CCCN(C(=O)CSc2nnc(-c3ccccc3)n2C)C1 (stereo unspecified)	2	0	8	0	x	x
COc1ccc(OC)c(CN2CCN(S(=O)(=O)c3ccccc3[N+](=O)[O-])CC2)c1	37	0	-13	0	x	x
CC(=O)N/N=C/c1ccc(-c2ccc([N+](=O)[O-])cc2Br)o1	-25	-2	8	0	x	x
Cc1ccc(C)c(NCC(O)CN2c3ccccc3Sc3ccccc32)c1 (stereo unspecified)	73*	0	6	0	1	3
C/C(=N/NC(=O)Cc1cccn1C)c1cccc([N+](=O)[O-])c1	15	0	-4	0	x	x
CCOc1ccc(OCCN2CCOCC2)cc1	76*	1	-18	0	10	15
CC(C)NC(=O)CSc1nc(Cc2ccccc2)nc2ccccc12	-18	-1	-12	0	x	x
O=C(CSc1ccc(-c2ccccn2)nn1)Nc1ccccc1F	52*	-5	0	0	56*	88*
FC(F)(F)c1ccc(CN2CCN(Cc3cccnc3)CC2)cc1	81*	1	-13	0	-6	-6
CCOC(=O)C1CCN(Cc2cccc(OC)c2O)CC1	19	0	-3	0	x	x
C=CCNC(=O)CN1CCC(O)(c2ccccc2)CC1	16	-1	8	1	x	x
COc1ccccc1N1CCN(C2CCN(Cc3ccc([N+](=O)[O-])cc3)CC2)CC1	57*	-1	14	0	-7	-5
Cc1ccc(OCCN2CCN(CC(O)Cn3c4ccccc4c4ccccc43)CC2)cc1 (stereo unspecified)	74*	0	6	0	11	7
CC(=O)N1CCC(=NNc2nc3ccccc3[nH]2)CC1	82*	1	-26	0	30*	50*
COc1cccc(C(=O)N2CCN(Cc3ccc(OC)c(Br)c3)CC2)c1	52*	0	-7	0	11	14
O=C(NCc1ccccc1)N1CCN2C(=O)[C@@H]3CCCN3C(=O)[C@H]2C1	77*	0	2	0	74*	-9	AlphaScreen DR=>6.5
c1ccc(C2CCC(NCCc3ccccn3)CC2)cc1 (stereo unspecified)	59*	0	-14	1	-20	-9
COC(=O)c1ccccc1NC(=O)/C(C#N)=C/c1cc(Cl)c(OC)c(OC)c1	53*	1	7	0	3	4
Cc1ccnc(NC(c2cccnc2)c2ccc3ccc(C)nc3c2O)c1 (stereo unspecified)	-5	2	15	0	x	x
CCOC(=O)c1nnsc1S(=O)(=O)c1ccccc1	3	-1	29	0	x	x
O=C1CCCN1CCCNCC(=O)N1c2ccccc2Sc2ccccc21	76*	-1	3	0	-16	-1
CC(=O)NC(=S)NNC(=O)c1ccccc1I	3	-1	-1	-1	x	x
O=C(NCc1ccc2c(c1)OCO2)C1CCC(CNc2nc(=S)[nH]c3ccccc23)CC1 (stereo unspecified)	57*	0	0	0	-13	-5
SMILES	MITF inh	GPR151 activ	TEAD-YAP block	FBW7 activator	MITF confirm	AS interf ctr	others
COc1ccc(S(=O)(=O)N2CCn3cccc3C2c2ccccc2F)cc1C (stereo unspecified)	58*	0	3	0	3	-1
CC(C)NC(=O)C1CCN(Cc2ccc(Cl)c(Cl)c2)CC1	51*	0	-2	1	-14	1
Clc1cccc(CN2CCN(CC3CC4C=CC3C4)CC2)c1 (stereo unspecified)	74*	1	-1	0	13	18
CC(CCc1ccccc1)NCc1nc2ccsc2c(=O)[nH]1 (stereo unspecified)	52*	0	2	1	3	0
COc1ccc(/C=N/Nc2ncnc(N)c2[N+](=O)[O-])cc1OC	26	-1	-22	0	x	x
COc1ccc(CN2CCN(C(=O)c3ccncc3)CC2)c(OC)c1	60*	0	-16	0	17	-5
Cc1nc2nc[nH]n2c(=O)c1NS(=O)(=O)c1ccc2c(c1)n(C)c(=O)n2C	64*	-1	4	0	-3	-6
CCNC(=S)NNC(=O)c1ccc(NC(=O)CC#N)cc1	-6	-1	-1	0	x	x
COc1ccc(CN2CCN(Cc3ccccc3Cl)CC2)c(OC)c1	80*	1	0	0	5	18
COc1ccc(OCCN2CCN(S(=O)(=O)c3ccc4c(c3)OCCO4)CC2)cc1	85*	-1	-6	0	7	16
O=C(COC(=O)c1cc(F)c(F)cc1Cl)NCc1cccs1	7	0	5	0	x	x
CCOC(=O)c1c(N)sc2c1CCN(C)C2	2	1	5	0	x	x
CCN1CCN(CCOCCOc2ccccc2-c2ccccc2)CC1	64*	0	4	0	8	17
C=CCNc1ncc([N+](=O)[O-])c(NCC=C)n1	-4	0	2	0	x	x
COC(=O)c1sccc1NC(=O)c1cccc2c1SCCC2=O	6	-1	10	0	x	x
CCOc1cc(-c2cc(OCC)c3c(C)oc(C)c3c(=O)c2)ccc1O	-7	0	-7	0	x	x
COc1cccc(C(=O)COC(=O)CCCC(=O)Nc2ccc([N+](=O)[O-])cc2)c1	62*	2	8	0	11	14
N#Cc1ccsc1NC(=O)COC(=O)c1ccc2c(c1)C(=O)N(c1ccc(F)cc1)C2=O	-4	0	-1	0	x	x
Cc1nc(N2CCCC(NCc3ccc(Cl)s3)CC2)nc2ccc(F)cc12 (stereo unspecified)	0	3	9	0	x	x
COc1ccccc1N=C(NN)c1ccc2ccccc2n1	10	0	-32	0	x	x
Cc1nc2c(C(=O)NCC3CCCO3)cnn2c(C)c1Cc1ccccc1 (stereo unspecified)	0	0	-3	0	x	x
